# Test results: PubChem BioAssay (NCI)
# This is part of a sample that, as a whole, favours compounds with a hit. Of some 79,000 tested, about 15% had one in any assay. Unmarked numbers belong to inactive results. Active and inactive are the calls of the source. No stated cut-off is given here; in the data, active means growth inhibition above about 70%; inactive means the rest.
# Assays:
# [1] = NCI Yeast Anticancer Drug Screen. Data for the rad50 strain (AID 155);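 further: 0% = growth of vehicle-only cultures of the same strain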; details: S. cerevisiae rad50 strain growth inhibition, active compounds read high
# Method in brief: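 Compounds were tested on a yeast strain with an engineered DNA damage repair alteration; the reported value is growth inhibition normalised to vehicle treatment.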
# [2] = NCI Yeast Anticancer Drug Screen. Data for the mec2-1 strain (AID 157); details: S. cerevisiae mec2-1 strain, active compounds read high
# Method in brief: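 Yeast mec2-1 mutant treated with compound. Readout: growth inhibition vs vehicle controls.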
# [3] = NCI Yeast Anticancer Drug Screen. Data for the sgs1 mgt1 strain (AID 161);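 further: 0% = growth of cultures given vehicle only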; details: S. cerevisiae sgs1 mgt1 strain, active compounds read high
# Method in brief: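 Genetically altered yeast, compound exposure, growth inhibition relative to vehicle.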
# [4] = NCI Yeast Anticancer Drug Screen. Data for the cln2 rad14 strain (AID 165);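 further: 0% = growth equal to vehicle treated cultures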; details: S. cerevisiae cln2 rad14 strain, active compounds read high
# Method in brief: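 cln2 rad14 yeast strain; compound exposure; growth inhibition read vs vehicle controls.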
# [5] = NCI Yeast Anticancer Drug Screen. Data for the bub3 strain (AID 167); details: S. cerevisiae bub3 mutant strain, active compounds read high
# Method in brief: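 Growth of a checkpoint-deficient yeast mutant is measured after compound exposure. Values represent inhibition relative to vehicle.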
# [6] = NCI Yeast Anticancer Drug Screen. Data for the mlh1 rad18 strain (AID 175); details: S. cerevisiae mlh1 rad18 strain growth inhibition, active compounds read high
# Method in brief: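 Yeast w/ defined DNA-repair lesions; compound exposure; growth vs vehicle controls → % inhibition.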
# [7] = at 5.0 µM (retest, dose inferred, filed as 0.5)
# [8] = at 50.0 µM (retest, dose inferred, filed as 5.0)
Compound,"growth inhibition [1, 7]","growth inhibition [1, 8]",growth inhibition ([1]; at 50.0 µM),"growth inhibition [2, 7]","growth inhibition [2, 8]",growth inhibition ([2]; at 50.0 µM),"growth inhibition [3, 7]","growth inhibition [3, 8]",growth inhibition ([3]; at 50.0 µM),"growth inhibition [4, 7]","growth inhibition [4, 8]",growth inhibition ([4]; at 50.0 µM),"growth inhibition [5, 7]","growth inhibition [5, 8]",growth inhibition ([5]; at 50.0 µM),"growth inhibition [6, 7]","growth inhibition [6, 8]",growth inhibition ([6]; at 50.0 µM)
COc1ccc(/C=C\Cc2cc3c(cc2OCCO)OCO3)cc1,3%,92% (active),96.7% (active),7%,95% (active),96.7% (active),7%,97% (active),97.8% (active),1%,82% (active),69.6%,-1%,96% (active),85.6% (active),-2%,97% (active),97.2% (active)
COC(=O)c1cc2c(oc1=O)-c1ccccc1N(C=O)C2,-3%,-8%,0.3%,-9%,-11%,-8.75%,-13%,-11%,11.4%,-11%,-9%,-55.8%,-16%,-24%,-35.1%,0%,-21%,2.1%
O=C(O)c1ccc2c(O)c3ccccc3c(O)c2c1,3%,72% (active),99.6% (active),1%,41%,99.5% (active),3%,52%,99.6% (active),4%,50%,93.5% (active),21%,57%,99.5% (active),5%,65%,99.2% (active)
CC(C)=CCc1c(O)cc(O)c2c1OC(c1ccc(O)cc1)C(O)C2=O (stereo not given),-9%,98% (active),93.2% (active),1%,99% (active),94% (active),-4%,99% (active),93.8% (active),20%,99% (active),91.5% (active),5%,99% (active),92% (active),-2%,99% (active),92.5% (active)
NC1=NOC(=O)C1Cc1ccccc1 (stereo not given),-2%,-1%,2.3%,0%,-4%,8%,-1%,-2%,1.8%,-7%,-4%,76.8% (active),2%,-3%,-6.95%,-2%,-2%,15.6%
CC1(C)CC[C@]2(C(=O)O)CC[C@]3(C)C(=CC[C@@H]4[C@@]5(C)C[C@H](O)[C@H](O)[C@@](C)(C(=O)O)[C@@H]5CC[C@]43C)[C@@H]2C1,100% (active),99% (active),91.2% (active),100% (active),100% (active),94.1% (active),99% (active),99% (active),92.7% (active),99% (active),99% (active),92% (active),99% (active),99% (active),92% (active),100% (active),100% (active),88.7% (active)
Cc1cc(C)c(Cc2ccccc2O)cc1Cc1ccccc1O,33%,47%,90.5% (active),35%,46%,91.7% (active),80% (active),97% (active),92.5% (active),65%,99% (active),90.7% (active),87% (active),98% (active),90.1% (active),34%,38%,89.7% (active)
N#CC1C(=O)NC(=O)C(C#N)C1c1ccc(Cl)c(Cl)c1 (stereo not given),-1%,42%,89.2% (active),-1%,35%,39.5%,1%,26%,57.5%,-7%,-2%,21.9%,-8%,34%,58.3%,-2%,53%,63.4%
Cc1cccc(C)c1O,17%,99% (active),99% (active),-1%,99% (active),98.5% (active),0%,98% (active),98.8% (active),-9%,98% (active),97.8% (active),3%,91% (active),98.5% (active),5%,99% (active),99.5% (active)
O=c1c(-c2ccccc2)c(-c2ccccc2)c1=O,-98%,84% (active),97.7% (active),-37%,89% (active),96.2% (active),-36%,77% (active),63.1%,-49%,76% (active),95.3% (active),-38%,84% (active),96.8% (active),-85%,69%,85.5% (active)
